Assay [1] is described as follows: rescue of PC12 cells from polyQ htt toxicity – LDH release (AID 1610). Conditions: PC12 mutant huntingtin toxicity, final LDH at 4 uM, stronger effect = lower value. (In general: LDH leaks from cells whose membrane has failed.)
Assay [2] in a line: antimalarial activity against Dd2 strain (AID 2302).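 Further: 0% = DMSO untreated growth and 100% = chloroquine plus artemisinin killed control.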 The conditions noted are these: P. falciparum Dd2 in RBCs, LDH growth readout, 72 h; at 2 µM; stronger effect = higher value.

Results filed as inconclusive are left out. Calls of active or inactive are those of the source.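 How the source made its calls: active means growth inhibition above 50% at the single 2 µM test dose, taken to imply half-maximal potency below 2 µM; inactive means the rest.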

Data on two compounds can be found in PubChem BioAssay.

`CC(C)(C)c1ccc(C(O)CCCN2CCC(C(O)(c3ccccc3)c3ccccc3)CC2)cc1` (configuration not stated) gave a normalised LDH release in assay [1] of 1. Consider `COc1ccc(C[C@H](N)C(=O)N[C@H]2[C@@H](O)[C@H](n3cnc4c(N(C)C)ncnc43)O[C@@H]2CO)cc1`, for which the growth inhibition in assay [2] is 91% (active).
